# Assay results as given in PubChem BioAssay (EPA / NIEHS).
# Results filed as inconclusive are left out. A structure can be active in one record and inactive in another. Active and inactive are the calls of the source. Rule for the calls: active = hit-call score of the fitted dose curve at least 0.9, where 1 is the maximum; inconclusive = response in the unintended direction; inactive = score below 0.9.
# Tests used:
# [1] = target: human Protein Tyrosine Phosphatase Non-receptor Type 6 (PTPN6), PTPN6 (gene 5777) (UniProt P29350); assay: NVS_ENZ_hPTPN6: NovaScreen (NVS) Enzymatic Assay for human Protein Tyrosine Phosphatase Non-receptor Type 6 (PTPN6) (AID 2283210)
# Procedure, shortened: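 Recombinant human PTPN6 from SF9 cells, enzyme activity followed by fluorescence after mobility-shift separation of substrate and product at 1.33 h. Chemicals first tested at a single 25 uM in duplicate, then confirmed across concentration series; loss of signal relative to DMSO.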
# [2] = target: Serine/threonine-protein phosphatase PP1-alpha catalytic subunit (Homo sapiens) (UniProt P62136); assay: NVS_ENZ_hPPP1CA: NovaScreen (NVS) Enzymatic Assay for human Protein Phosphatase 1 Aatalytic subunit Alpha (PPP1CA) (AID 2283200)
# Procedure, shortened: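 Chemicals were first screened in duplicate at 25 uM, and those passing threshold (e.g. 30% inhibition) were run as concentration series to 50 uM. Cell-free recombinant protein, 1.33 h read, fluorescent substrate/product mobility-shift detection, normalised to DMSO.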
# [3] = target: human Vascular Endothelial Growth Factor Receptor 1 (VEGFR1), FLT1 (gene 2321) (UniProt P17948); assay: NVS_ENZ_hVEGFR1: NovaScreen (NVS) Enzymatic Assay for human Vascular Endothelial Growth Factor Receptor 1 (VEGFR1) (AID 2283226)
# Procedure, shortened: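 Kinase activity of recombinant human VEGFR1 was read by fluorescence after electrophoretic separation of product from substrate, 1 h post-dosing; initial duplicate single-point testing at 25 uM, followed by concentration-series follow-up, with DMSO as baseline.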
# [4] = target: human Phosphoinositide 3-kinase alpha (PI3Ka), PIK3CA (gene 5290) (UniProt P42336); assay: NVS_ENZ_hPI3Ka: NovaScreen (NVS) Enzymatic Assay for human Phosphoinositide 3-kinase alpha (PI3Ka) (AID 2283196)
# Procedure, shortened: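 Recombinant human PI3Kα with fluorescent substrate, 1 h, product separated by electrophoretic mobility shift; 25 uM duplicate screen, hits (e.g., 30% inhibition) retested singly up to 50 uM; loss of signal vs DMSO.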
# [5] = target: human Phosphodiesterase 10 (PDE10), PDE10A (gene 10846) (UniProt Q9Y233); assay: NVS_ENZ_hPDE10: NovaScreen (NVS) Enzymatic Assay for human Phosphodiesterase 10 (PDE10) (AID 2283195)
# Procedure, shortened: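 Biochemical single-readout PDE10A assay, cell-free, extracted protein. Compounds first screened at 25 uM in duplicate, hits then titrated to 50 uM max. Activity measured after 1 h; loss-of-signal fitted against DMSO negative control.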
# [6] = target: Tyrosine-protein phosphatase non-receptor type 12 (Homo sapiens) (UniProt Q05209); assay: NVS_ENZ_hPTPN12: NovaScreen (NVS) Enzymatic Assay for human Protein Tyrosine Phosphatase Non-receptor Type 12 (PTPN12) (AID 2283204)
# Procedure, shortened: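 Single-concentration duplicates (25 uM) preceded singleton concentration-response up to 50 uM for chemicals passing threshold. Cell-free recombinant PTPN12 activity was read 1.33 h after dosing via fluorescence after mobility-shift separation; loss of signal versus DMSO.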
# [7] = target: human Protein Tyrosine Phosphatase Non-receptor Type 9 (PTPN9), PTPN9 (gene 5780) (UniProt P43378); assay: NVS_ENZ_hPTPN9: NovaScreen (NVS) Enzymatic Assay for human Protein Tyrosine Phosphatase Non-receptor Type 9 (PTPN9) (AID 2283209)
# Procedure, shortened: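 Sf9-expressed enzyme in a cell-free assay, fluorescence read 1.33 h after dosing with mobility-shift separation of substrate and product. Tested at 25 uM in duplicate, then up to 50 uM; signal loss versus DMSO.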
# [8] = target: human Protein Tyrosine Phosphatase Non-receptor Type 1 (PTPN1), PTPN1 (gene 5770) (UniProt P18031); assay: NVS_ENZ_hPTPN1: NovaScreen (NVS) Enzymatic Assay for human Protein Tyrosine Phosphatase Non-receptor Type 1 (PTPN1) (AID 2283201)
# Procedure, shortened: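 Chemicals were first tested in duplicate at 25 uM, and those passing threshold went on to singleton concentration series topping at 50 uM. Recombinant enzyme, specific substrate, product separated by mobility shift, fluorescence read at 1.33 h; activity loss relative to DMSO.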
# [9] = target: Tyrosine-protein phosphatase non-receptor type 11 (Homo sapiens) (UniProt Q06124); assay: NVS_ENZ_hPTPN11: NovaScreen (NVS) Enzymatic Assay for human Protein Tyrosine Phosphatase Non-receptor Type 11 (PTPN11) (AID 2283202)
# Procedure, shortened: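 Compounds first tested in duplicate at 25 uM; those reaching ~30% inhibition rerun in singleton concentration-response, top 50 uM. Phosphatase activity measured after 0.5 h by fluorescence with mobility-shift separation, relative to DMSO.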
# [10] = target: Tyrosine-protein phosphatase non-receptor type 13 (Homo sapiens) (UniProt Q12923); assay: NVS_ENZ_hPTPN13: NovaScreen (NVS) Enzymatic Assay for human Protein Tyrosine Phosphatase Non-receptor Type 13 (PTPN13) (AID 2283205)
# Procedure, shortened: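 Screened first at a single 25 uM in duplicate; compounds passing the threshold (e.g. 30% inhibition) were rerun in concentration series, top 50 uM. Recombinant enzyme, fluorescent substrate, mobility-shift separation, 0.5 h read. Data fitted as inhibition relative to DMSO.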
# [11] = target: Tyrosine-protein phosphatase non-receptor type 14 (Homo sapiens) (UniProt Q15678); assay: NVS_ENZ_hPTPN14: NovaScreen (NVS) Enzymatic Assay for human Protein Tyrosine Phosphatase Non-receptor Type 14 (PTPN14) (AID 2283206)
# Procedure, shortened: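 Fluorescent substrate turnover by recombinant human PTPN14 was measured 0.5 h after compound addition, with substrate and product separated by mobility shift. Single-point screening at 25 uM, then concentration-response up to 50 uM for chemicals meeting threshold (e.g., 30% inhibition).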
# [12] = target: human Protein Tyrosine Phosphatase Non-receptor Type 4 (PTPN4), PTPN4 (gene 5775) (UniProt P29074); assay: NVS_ENZ_hPTPN4: NovaScreen (NVS) Enzymatic Assay for human Protein Tyrosine Phosphatase Non-receptor Type 4 (PTPN4) (AID 2283208)
# Procedure, shortened: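 Screened in duplicate at 25 uM, with hits then titrated to a top concentration of 50 uM. Recombinant Sf9-derived PTPN4 turnover was read by fluorescence with electrophoretic separation, 1.33 h after compound addition. DMSO served as baseline.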
# [13] = target: human Protein Tyrosine Phosphatase Receptor Type B (PTPRB), PTPRB (gene 5787) (UniProt P23467); assay: NVS_ENZ_hPTPRB: NovaScreen (NVS) Enzymatic Assay for human Protein Tyrosine Phosphatase Receptor Type B (PTPRB) (AID 2283211)
# Procedure, shortened: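 Recombinant human PTPRB with a fluorescent substrate, product separated by electrophoretic mobility shift; read 1 h after dosing. Primary screen in duplicate at 25 uM; actives then retested in concentration series; loss of signal versus DMSO.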
# [14] = target: human Protein Tyrosine Phosphatase Receptor Type F (PTPRF), PTPRF (gene 5792) (UniProt P10586); assay: NVS_ENZ_hPTPRF: NovaScreen (NVS) Enzymatic Assay for human Protein Tyrosine Phosphatase Receptor Type F (PTPRF) (AID 2283213)
# Procedure, shortened: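 Cell-free fluorescence enzyme assay with recombinant protein and substrate; product separated by electrophoretic mobility shift. Read 1 h after dosing, single 25 uM duplicate screen, then concentration-response up to 50 uM; loss of signal vs DMSO.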
# [15] = target: human Protein Tyrosine Phosphatase Receptor Type M (PTPRM), PTPRM (gene 5797) (UniProt P28827); assay: NVS_ENZ_hPTPRM: NovaScreen (NVS) Enzymatic Assay for human Protein Tyrosine Phosphatase Receptor Type M (PTPRM) (AID 2283215)
# Procedure, shortened: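 Read-out is fluorescence after electrophoretic separation of substrate and product, taken 1.33 h post-dosing with recombinant enzyme. Compounds screened at 25 uM in duplicate, then concentration series for actives; activity as signal loss relative to DMSO.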
# [16] = target: human Sirtuin 2 (SIRT2), SIRT2 (gene 22933) (UniProt Q8IXJ6); assay: NVS_ENZ_hSIRT2: NovaScreen (NVS) Enzymatic Assay for human Sirtuin 2 (SIRT2) (AID 2283217)
# Procedure, shortened: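 Single-point duplicate screen at 25 uM, then concentration-response (max 50 uM) for chemicals passing threshold. Enzyme activity of recombinant human SIRT2 measured after 1 hr by fluorescence with mobility-shift separation of product; DMSO baseline.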
# [17] = target: human Sirtuin 1 (SIRT1), SIRT1 (gene 23411) (UniProt Q96EB6); assay: NVS_ENZ_hSIRT1: NovaScreen (NVS) Enzymatic Assay for human Sirtuin 1 (SIRT1) (AID 2283219)
# Procedure, shortened: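 Cell-free recombinant SIRT1 with a fluorescent substrate; substrate and product separated by electrophoretic mobility shift and read by fluorescence intensity, 1 h after dosing. Primary screen at 25 uM in duplicate; hits re-run in concentration-response up to 50 uM, relative to DMSO.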
# [18] = target: human Sirtuin 3 (SIRT3), SIRT3 (gene 23410) (UniProt Q9NTG7); assay: NVS_ENZ_hSIRT3: NovaScreen (NVS) Enzymatic Assay for human Sirtuin 3 (SIRT3) (AID 2283222)
# Procedure, shortened: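 Cell-free enzyme assay with recombinant protein and fluorescent substrate, product separated by electrophoretic mobility shift; read 1 hour after dosing. Screened in duplicate at 25 uM, then singleton concentration-response up to 50 uM; loss of signal versus DMSO.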
# [19] = target: human SRC Proto-Oncogene, Non-receptor Tyrosine Kinase (SRC), SRC (gene 6714) (UniProt P12931); assay: NVS_ENZ_hSRC: NovaScreen (NVS) Enzymatic Assay for human SRC Proto-Oncogene, Non-receptor Tyrosine Kinase (SRC) (AID 2283223)
# Procedure, shortened: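 Compounds passing 30% inhibition at 25 uM (duplicate) were titrated to a top concentration of 50 uM. Enzyme activity read by fluorescence with mobility-shift substrate/product separation after 1 h; DMSO baseline.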
# [20] = target: human Tropomyosin Receptor Kinase A (TRKA), NTRK1 (gene 4914) (UniProt P04629); assay: NVS_ENZ_hTrkA: NovaScreen (NVS) Enzymatic Assay for human Tropomyosin Receptor Kinase A (TRKA) (AID 2283224)
# Procedure, shortened: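 Compounds were screened at 25 uM in duplicate, then concentration series to a 50 uM top for those meeting threshold (e.g. 30% inhibition). Enzyme was recombinant human TrkA, incubated 1 h. Product formation was quantified by fluorescence after mobility-shift separation.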
# Sequence of human Vascular Endothelial Growth Factor Receptor 1 (VEGFR1), FLT1 (gene 2321) (P17948 whole entry, looked up): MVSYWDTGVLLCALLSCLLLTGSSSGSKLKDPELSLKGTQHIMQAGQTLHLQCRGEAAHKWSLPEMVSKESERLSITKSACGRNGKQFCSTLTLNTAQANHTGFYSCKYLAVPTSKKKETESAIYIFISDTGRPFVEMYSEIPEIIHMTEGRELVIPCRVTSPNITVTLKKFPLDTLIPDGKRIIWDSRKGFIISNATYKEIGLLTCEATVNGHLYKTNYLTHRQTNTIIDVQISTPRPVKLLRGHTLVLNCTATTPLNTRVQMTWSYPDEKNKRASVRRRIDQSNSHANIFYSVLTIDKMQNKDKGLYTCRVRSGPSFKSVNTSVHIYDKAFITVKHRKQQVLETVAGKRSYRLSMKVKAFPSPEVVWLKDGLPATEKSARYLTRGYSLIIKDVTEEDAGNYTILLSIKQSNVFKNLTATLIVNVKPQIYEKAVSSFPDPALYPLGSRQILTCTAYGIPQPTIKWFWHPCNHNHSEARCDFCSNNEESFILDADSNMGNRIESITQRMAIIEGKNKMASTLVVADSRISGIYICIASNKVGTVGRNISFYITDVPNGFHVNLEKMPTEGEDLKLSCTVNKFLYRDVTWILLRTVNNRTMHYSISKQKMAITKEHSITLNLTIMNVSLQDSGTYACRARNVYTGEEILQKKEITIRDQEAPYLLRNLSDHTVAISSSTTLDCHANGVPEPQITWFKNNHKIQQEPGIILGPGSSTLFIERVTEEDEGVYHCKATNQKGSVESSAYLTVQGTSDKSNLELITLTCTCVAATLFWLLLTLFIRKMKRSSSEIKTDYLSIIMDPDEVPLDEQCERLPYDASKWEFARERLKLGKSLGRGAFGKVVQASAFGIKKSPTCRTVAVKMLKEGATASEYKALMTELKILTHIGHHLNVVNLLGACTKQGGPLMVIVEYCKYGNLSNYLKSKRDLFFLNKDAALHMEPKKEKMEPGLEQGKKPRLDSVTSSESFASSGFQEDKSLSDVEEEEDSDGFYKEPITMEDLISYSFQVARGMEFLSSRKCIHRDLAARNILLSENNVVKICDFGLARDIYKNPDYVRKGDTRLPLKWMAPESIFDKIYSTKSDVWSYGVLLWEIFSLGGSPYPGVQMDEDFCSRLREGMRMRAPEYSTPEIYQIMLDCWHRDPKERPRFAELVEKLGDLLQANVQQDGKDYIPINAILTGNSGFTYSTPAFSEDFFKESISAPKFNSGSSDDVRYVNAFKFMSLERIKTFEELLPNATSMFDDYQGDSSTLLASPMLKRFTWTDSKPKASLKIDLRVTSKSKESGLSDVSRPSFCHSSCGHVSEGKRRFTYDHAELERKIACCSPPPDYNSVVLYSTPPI
# Sequence of human Phosphoinositide 3-kinase alpha (PI3Ka), PIK3CA (gene 5290) (P42336 whole entry, looked up): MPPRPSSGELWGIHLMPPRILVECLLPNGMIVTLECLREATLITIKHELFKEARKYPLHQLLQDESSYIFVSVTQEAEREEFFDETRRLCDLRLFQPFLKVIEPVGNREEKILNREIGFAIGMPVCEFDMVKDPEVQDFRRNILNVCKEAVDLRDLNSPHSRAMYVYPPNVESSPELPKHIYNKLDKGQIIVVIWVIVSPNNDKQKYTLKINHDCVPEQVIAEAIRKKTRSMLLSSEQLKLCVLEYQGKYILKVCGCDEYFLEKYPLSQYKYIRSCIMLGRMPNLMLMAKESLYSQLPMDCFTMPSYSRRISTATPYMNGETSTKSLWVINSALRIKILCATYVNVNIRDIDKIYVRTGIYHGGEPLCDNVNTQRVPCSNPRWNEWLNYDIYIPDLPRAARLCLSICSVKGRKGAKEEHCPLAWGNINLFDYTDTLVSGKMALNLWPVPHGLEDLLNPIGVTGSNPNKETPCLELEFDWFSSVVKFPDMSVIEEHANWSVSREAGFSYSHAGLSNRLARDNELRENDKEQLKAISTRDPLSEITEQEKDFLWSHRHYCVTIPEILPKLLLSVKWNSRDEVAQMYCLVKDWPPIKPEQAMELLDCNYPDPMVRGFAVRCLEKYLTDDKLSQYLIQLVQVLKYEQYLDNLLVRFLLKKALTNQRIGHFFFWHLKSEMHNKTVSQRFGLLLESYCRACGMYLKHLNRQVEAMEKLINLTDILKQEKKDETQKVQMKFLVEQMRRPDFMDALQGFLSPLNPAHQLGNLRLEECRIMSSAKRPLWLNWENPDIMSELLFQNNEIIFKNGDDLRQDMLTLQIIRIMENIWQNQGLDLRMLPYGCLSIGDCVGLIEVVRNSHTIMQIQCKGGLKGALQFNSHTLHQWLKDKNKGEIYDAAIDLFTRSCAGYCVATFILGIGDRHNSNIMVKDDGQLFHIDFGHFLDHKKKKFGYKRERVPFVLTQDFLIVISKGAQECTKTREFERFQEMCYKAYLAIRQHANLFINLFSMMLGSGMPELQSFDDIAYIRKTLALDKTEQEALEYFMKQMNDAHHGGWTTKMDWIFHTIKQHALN
# Sequence of human Phosphodiesterase 10 (PDE10), PDE10A (gene 10846) (Q9Y233 whole entry, looked up): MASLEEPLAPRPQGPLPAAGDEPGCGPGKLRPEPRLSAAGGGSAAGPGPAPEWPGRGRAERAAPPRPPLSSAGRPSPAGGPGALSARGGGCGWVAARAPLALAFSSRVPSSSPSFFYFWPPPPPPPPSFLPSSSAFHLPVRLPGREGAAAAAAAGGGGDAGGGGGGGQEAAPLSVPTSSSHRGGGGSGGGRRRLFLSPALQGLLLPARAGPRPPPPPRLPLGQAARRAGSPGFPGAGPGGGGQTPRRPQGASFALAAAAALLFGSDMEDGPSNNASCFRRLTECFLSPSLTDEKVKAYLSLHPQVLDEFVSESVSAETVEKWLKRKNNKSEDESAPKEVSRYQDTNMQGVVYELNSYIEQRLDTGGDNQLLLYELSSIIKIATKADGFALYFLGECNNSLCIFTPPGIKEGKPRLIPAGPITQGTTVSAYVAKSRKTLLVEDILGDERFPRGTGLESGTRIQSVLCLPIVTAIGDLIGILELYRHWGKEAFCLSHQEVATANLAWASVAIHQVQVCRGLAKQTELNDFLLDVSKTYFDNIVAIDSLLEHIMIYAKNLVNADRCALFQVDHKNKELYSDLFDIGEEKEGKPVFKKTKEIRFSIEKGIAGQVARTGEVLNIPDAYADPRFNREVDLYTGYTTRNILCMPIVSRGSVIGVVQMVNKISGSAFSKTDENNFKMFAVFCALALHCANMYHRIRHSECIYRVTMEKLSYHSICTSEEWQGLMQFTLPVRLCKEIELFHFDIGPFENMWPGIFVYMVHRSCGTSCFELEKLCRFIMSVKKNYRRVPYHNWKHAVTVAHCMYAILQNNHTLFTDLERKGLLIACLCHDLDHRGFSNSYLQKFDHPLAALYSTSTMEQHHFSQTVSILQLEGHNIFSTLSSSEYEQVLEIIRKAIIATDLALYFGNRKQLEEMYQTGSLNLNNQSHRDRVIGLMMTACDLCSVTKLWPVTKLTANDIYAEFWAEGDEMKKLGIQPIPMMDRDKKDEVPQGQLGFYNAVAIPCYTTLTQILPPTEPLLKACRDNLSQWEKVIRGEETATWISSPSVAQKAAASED
# Sequence of human Protein Tyrosine Phosphatase Non-receptor Type 6 (PTPN6), PTPN6 (gene 5777) (P29350 whole entry, looked up): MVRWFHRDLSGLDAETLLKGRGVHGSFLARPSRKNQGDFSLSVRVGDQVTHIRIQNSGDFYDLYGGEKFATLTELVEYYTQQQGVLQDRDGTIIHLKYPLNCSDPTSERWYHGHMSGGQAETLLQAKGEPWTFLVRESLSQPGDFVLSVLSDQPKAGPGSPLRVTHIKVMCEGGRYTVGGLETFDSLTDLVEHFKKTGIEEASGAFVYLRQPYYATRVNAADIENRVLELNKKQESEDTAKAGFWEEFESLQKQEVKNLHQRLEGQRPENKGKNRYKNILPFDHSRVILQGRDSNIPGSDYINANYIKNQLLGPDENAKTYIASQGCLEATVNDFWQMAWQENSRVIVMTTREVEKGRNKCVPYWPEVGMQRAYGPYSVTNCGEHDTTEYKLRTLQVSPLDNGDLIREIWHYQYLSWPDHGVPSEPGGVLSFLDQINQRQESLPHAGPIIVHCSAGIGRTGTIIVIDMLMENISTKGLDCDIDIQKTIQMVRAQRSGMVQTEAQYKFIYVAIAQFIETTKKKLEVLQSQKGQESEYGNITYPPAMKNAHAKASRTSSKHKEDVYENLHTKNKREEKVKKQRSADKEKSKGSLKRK
# Sequence of human Tropomyosin Receptor Kinase A (TRKA), NTRK1 (gene 4914) (P04629 whole entry, looked up): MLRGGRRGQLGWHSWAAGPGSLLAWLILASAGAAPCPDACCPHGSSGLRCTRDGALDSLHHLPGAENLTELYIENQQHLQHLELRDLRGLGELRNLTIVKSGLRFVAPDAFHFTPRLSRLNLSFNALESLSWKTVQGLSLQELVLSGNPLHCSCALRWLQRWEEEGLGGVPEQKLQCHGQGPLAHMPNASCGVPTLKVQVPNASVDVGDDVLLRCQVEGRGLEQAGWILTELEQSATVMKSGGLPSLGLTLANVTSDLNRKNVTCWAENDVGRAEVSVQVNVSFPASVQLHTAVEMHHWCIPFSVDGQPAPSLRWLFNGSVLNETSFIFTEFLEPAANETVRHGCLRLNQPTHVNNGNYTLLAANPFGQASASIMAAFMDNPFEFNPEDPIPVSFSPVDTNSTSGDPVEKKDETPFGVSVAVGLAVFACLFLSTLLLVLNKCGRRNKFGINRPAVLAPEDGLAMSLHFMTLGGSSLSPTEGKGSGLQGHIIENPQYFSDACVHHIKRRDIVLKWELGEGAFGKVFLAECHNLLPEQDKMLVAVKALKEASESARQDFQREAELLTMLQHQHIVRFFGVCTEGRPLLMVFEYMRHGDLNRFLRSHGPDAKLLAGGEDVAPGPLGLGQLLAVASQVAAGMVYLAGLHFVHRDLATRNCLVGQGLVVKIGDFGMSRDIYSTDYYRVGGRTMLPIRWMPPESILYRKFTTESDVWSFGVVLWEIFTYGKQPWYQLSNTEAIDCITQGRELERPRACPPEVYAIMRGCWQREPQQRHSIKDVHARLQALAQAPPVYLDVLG
smiles,measurement,setting,value
CCCCC(CC)C(=O)O (stereo not drawn),outcome,[1],inactive
CC(=O)Nc1ccc(O)cc1,outcome,[2],inactive
same,outcome,[3],inactive
CCOCCOCC,outcome,[4],inactive
NC(=NCCCCCCN=C(N)/N=C(\N)Nc1ccc(Cl)cc1)/N=C(\N)Nc1ccc(Cl)cc1,AC50,[4],0.531 µM (active)
same,AC50,[3],27.6 µM (active)
CCCCCCCCCCCCCCCCCC[N+](C)(C)Cc1ccccc1,outcome,[5],inactive
same,outcome,[3],inactive
CCOC(OCC)C(=O)c1ccccc1,outcome,[5],inactive
CC(C)C=O,outcome,[4],inactive
O=C(NCc1ncc(C(F)(F)F)cc1Cl)c1c(Cl)cccc1Cl,outcome,[5],inactive
CCCC=O,outcome,[5],inactive
CC(=O)CC(C)C,outcome,[5],inactive
CCCCCC(C)OC(=O)COc1ccc(Cl)c2cccnc12 (stereo not drawn),outcome,[6],inactive
CCCCC(CC)C(=O)OCCOCCOCCOCCOC(=O)C(CC)CCCC (stereo not drawn),outcome,[4],inactive
CCN(CC)CC,outcome,[4],inactive
OCC(CO)(CBr)CBr,outcome,[7],inactive
CCCCCCCCCCCC,outcome,[4],inactive
CCc1cccc(CC)c1NC(=O)C(=O)O,outcome,[5],inactive
CCCCCCCCCCCCOS(=O)(=O)O,AC50,[5],25 µM (active)
same,outcome,[4],inactive
same,AC50,[8],22.7 µM (active)
same,AC50,[9],38.4 µM (active)
same,AC50,[6],11.9 µM (active)
same,AC50,[10],46.3 µM (active)
same,outcome,[11],inactive
same,AC50,[12],10.7 µM (active)
same,AC50,[7],16.8 µM (active)
same,AC50,[1],25 µM (active)
same,AC50,[13],7.45 µM (active)
same,outcome,[14],inactive
same,AC50,[15],25 µM (active)
same,AC50,[16],25 µM (active)
same,outcome,[17],inactive
same,outcome,[18],inactive
same,outcome,[19],inactive
same,AC50,[20],26 µM (active)
CCC1CO1 (stereo not drawn),AC50,[5],6.67 µM (active)
Clc1ccc(Nc2nnc(Cc3ccncc3)c3ccccc23)cc1,outcome,[5],inactive
C=COC(=O)C(C)(C)CCCCCC,outcome,[4],inactive
Cc1[nH]nc2c1N=C(c1ccccc1Cl)c1cc([N+](=O)[O-])ccc1N2,AC50,[19],23.1 µM (active)
same,AC50,[20],17.9 µM (active)
same,AC50,[3],0.0098 µM (active)
CCCCCCCCC(C)=O,outcome,[5],inactive
O=C1OC2(c3ccccc31)c1cc(I)c(O)c(I)c1Oc1c2cc(I)c(O)c1I,outcome,[5],inactive
O=C(NO)c1ccccc1,AC50,[5],7.2 µM (active)
same,outcome,[5],inactive
same,outcome,[4],inactive
